We go through 20 molecules from PubChem BioAssay.

Unmarked numbers belong to inactive results. The list shows a part of the results. The source made the active and inactive calls. Rule as the data show it, unless noted: active = inhibition above about 25%; inactive = the rest.

As a reminder, the inhibition is the drop in the measured response relative to a control, in per cent.

Assay [1] addresses Nuclear receptor coactivator 3 (Homo sapiens) (UniProt Q9Y6Q9). Description: NCOA3 GAL4-fusion reporter inhibition – cell-based, luminescence, quadruplicate, confirmation (AID 588792;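 active = mean inhibition over 43.08%, the solvent-only control mean plus 3 SD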;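 also: 0% = DMSO treated cells and 100% = gossypol at 36 µM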). The settings on record: HEK293 GAL4-SRC3 luciferase reporter, at 3.6 µM, stronger effect = higher value. For orientation: Reporter assays use an easily measured gene product as a stand-in for the process of interest.

In assay [2] the test system is transactivating tegument protein VP16 (Human herpesvirus 1), Gal4-VP16 luciferase reporter. As to the kind of experiment: repression of VP16-driven luciferase reporter – cell-based, luminescence, high throughput, counter-screen for SRC3 inhibitor project (AID 588794; in the data active = inhibition above about 30%). As to conditions: mammalian cells, at 3.6 µM, stronger effect = higher value.
Assay [3] concerns the target Nuclear receptor coactivator 1 (Homo sapiens) (UniProt Q15788). Description: NCOA1 GAL4-fusion reporter inhibition – cell-based, luminescence, quadruplicate, confirmation (AID 588820;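 active = mean inhibition above 46.68%, the untreated control wells mean plus 3 SD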;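 also: 0% = DMSO wells and 100% = gossypol 36 µM treated wells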). The settings on record: HEK293 GAL4-SRC1 luciferase reporter, at 3.6 µM, stronger effect = higher value.
A short description of assay [4]: repression of VP16-driven luciferase reporter – cell-based, luminescence, high throughput, counter-screen for SRC1 inhibitor project (AID 588824). The settings on record: cell-based VP16 transactivation luciferase luminescence; at 3.6 µM; stronger effect = higher value.
Assay [5] has as its system transactivating tegument protein VP16 (Human herpesvirus 1). As to the kind of experiment: compounds suppressing VP16-driven luciferase signal – cell-based, luminescence, single concentration, counter-screen for SRC2 inhibitor project (AID 652007; in the data active = inhibition above about 36%). The settings on record: cell-based VP16 transactivation luciferase reporter, at 8.9 µM, stronger effect = higher value. In general terms: Counterscreens check selectivity or assay interference.

In assay [6] the target is Nuclear receptor coactivator 2 (Homo sapiens) (UniProt Q15596). Description: inhibition of GAL4-SRC2 driven luciferase expression – cell-based, luminescence, HEK293, triplicate, confirmation (AID 652008;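 active = mean inhibition above 46.5%, the solvent-only control mean plus 3 SD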;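 also: 0% = DMSO-treated cells and 100% = Gossypol at 36 µM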). The settings on record: HEK293 GAL4-SRC2 luciferase reporter, at 8.9 µM, stronger effect = higher value.
The nature of assay [7]: VP16-driven transactivation reporter suppression – cell-based, luminescence, HEK293, counter-screen for COUP-TFII antagonist project (AID 687007; in the data active = inhibition above about 13%). The settings on record: HEK293 Gal4-VP16 luciferase reporter, at 8.5 µM, stronger effect = higher value.
Assay [8] addresses COUP transcription factor 2 (Homo sapiens) (UniProt P24468). As to the kind of experiment: retest of COUP-TFII reporter suppressors – cell-based, luciferase reporter, HEK293, triplicate, confirmation (AID 687008;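 active = mean inhibition over three repeats above a set limit taken from the earlier primary screen, cut at about 38% in these data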;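 also: 100% = cells given the luciferase reporter alone without the COUP-TF2 vector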). The settings on record: HEK293 NGFI-A luciferase reporter, luminescence; at 8.5 µM; stronger effect = higher value.

Nuclear receptor coactivator 2 (Homo sapiens), sequence (Q15596 whole entry, looked up, the tested form may be a part): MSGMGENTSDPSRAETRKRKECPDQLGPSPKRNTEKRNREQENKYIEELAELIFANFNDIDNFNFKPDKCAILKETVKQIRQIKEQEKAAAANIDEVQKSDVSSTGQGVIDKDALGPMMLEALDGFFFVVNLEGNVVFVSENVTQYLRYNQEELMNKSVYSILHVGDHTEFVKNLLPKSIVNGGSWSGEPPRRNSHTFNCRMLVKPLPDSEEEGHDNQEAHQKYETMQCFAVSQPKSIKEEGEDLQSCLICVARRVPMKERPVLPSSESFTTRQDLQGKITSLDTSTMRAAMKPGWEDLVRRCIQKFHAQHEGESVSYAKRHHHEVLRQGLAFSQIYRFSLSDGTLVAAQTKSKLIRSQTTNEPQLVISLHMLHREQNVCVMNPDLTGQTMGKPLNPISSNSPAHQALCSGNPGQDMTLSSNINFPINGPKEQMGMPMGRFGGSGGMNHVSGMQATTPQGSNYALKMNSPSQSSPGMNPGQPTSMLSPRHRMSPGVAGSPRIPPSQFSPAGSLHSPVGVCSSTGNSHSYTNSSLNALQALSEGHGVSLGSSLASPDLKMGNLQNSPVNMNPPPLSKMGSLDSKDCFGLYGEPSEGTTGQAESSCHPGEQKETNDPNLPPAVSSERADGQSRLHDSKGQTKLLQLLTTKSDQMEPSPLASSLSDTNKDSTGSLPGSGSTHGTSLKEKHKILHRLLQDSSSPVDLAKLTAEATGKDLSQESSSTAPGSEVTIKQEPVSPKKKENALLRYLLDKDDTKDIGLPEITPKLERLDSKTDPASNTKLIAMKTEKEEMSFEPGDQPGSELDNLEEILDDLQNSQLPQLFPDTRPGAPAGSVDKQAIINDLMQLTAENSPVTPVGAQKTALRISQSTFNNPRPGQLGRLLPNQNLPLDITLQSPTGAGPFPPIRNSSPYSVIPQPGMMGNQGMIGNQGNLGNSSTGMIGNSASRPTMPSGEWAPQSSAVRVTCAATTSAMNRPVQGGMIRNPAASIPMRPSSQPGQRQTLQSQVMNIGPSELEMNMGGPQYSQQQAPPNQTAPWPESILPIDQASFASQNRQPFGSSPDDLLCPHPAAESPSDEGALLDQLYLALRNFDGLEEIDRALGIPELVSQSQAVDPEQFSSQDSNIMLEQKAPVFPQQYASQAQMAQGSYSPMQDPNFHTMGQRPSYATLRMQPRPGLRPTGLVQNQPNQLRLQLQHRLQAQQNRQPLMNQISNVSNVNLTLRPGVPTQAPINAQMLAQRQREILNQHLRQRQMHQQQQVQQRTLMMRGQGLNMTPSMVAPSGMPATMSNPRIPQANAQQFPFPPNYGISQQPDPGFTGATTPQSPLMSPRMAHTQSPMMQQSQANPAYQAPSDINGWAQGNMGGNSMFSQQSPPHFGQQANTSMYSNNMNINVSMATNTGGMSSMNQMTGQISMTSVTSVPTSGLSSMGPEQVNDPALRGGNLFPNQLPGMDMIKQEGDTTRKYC
Nuclear receptor coactivator 3 (Homo sapiens), sequence (Q9Y6Q9 whole entry, looked up, the tested form may be a part): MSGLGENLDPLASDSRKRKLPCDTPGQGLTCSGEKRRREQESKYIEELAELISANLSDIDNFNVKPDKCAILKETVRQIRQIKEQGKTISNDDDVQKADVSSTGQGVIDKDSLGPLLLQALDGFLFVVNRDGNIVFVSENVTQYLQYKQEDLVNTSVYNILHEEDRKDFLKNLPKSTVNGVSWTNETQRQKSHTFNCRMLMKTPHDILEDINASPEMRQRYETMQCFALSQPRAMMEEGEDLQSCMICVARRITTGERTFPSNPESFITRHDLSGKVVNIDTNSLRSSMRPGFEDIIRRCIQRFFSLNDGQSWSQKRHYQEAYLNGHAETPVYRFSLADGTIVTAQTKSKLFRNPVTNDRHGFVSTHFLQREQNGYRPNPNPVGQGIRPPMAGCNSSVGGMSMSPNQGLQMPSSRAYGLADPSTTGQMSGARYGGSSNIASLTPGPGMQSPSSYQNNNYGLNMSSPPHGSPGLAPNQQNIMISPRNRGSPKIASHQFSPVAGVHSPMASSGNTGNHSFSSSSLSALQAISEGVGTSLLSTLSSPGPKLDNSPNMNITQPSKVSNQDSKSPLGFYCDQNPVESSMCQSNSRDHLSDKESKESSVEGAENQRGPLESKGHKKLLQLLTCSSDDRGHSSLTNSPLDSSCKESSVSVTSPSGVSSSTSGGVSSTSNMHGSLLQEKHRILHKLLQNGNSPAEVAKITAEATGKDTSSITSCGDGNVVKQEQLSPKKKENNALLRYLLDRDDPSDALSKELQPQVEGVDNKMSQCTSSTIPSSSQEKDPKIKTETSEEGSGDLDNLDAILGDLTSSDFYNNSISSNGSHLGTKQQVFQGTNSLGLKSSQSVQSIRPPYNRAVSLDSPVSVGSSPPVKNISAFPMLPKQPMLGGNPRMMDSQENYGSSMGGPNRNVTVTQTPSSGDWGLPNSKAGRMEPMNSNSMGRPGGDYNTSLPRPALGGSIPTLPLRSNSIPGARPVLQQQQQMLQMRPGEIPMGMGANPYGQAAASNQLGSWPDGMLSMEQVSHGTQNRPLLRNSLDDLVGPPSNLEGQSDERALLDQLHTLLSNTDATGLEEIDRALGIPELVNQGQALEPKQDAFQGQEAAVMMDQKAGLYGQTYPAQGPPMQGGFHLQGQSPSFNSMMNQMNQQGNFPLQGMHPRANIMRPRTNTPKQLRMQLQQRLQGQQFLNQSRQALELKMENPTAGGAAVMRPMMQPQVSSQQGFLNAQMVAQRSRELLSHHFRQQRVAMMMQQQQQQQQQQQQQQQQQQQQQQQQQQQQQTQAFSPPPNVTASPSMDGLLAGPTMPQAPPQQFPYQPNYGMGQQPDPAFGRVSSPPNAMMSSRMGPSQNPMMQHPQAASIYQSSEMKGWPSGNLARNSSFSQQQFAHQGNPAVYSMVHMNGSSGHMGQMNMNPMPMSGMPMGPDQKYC
Nuclear receptor coactivator 1 (Homo sapiens), sequence (Q15788 whole entry, looked up, the tested form may be a part): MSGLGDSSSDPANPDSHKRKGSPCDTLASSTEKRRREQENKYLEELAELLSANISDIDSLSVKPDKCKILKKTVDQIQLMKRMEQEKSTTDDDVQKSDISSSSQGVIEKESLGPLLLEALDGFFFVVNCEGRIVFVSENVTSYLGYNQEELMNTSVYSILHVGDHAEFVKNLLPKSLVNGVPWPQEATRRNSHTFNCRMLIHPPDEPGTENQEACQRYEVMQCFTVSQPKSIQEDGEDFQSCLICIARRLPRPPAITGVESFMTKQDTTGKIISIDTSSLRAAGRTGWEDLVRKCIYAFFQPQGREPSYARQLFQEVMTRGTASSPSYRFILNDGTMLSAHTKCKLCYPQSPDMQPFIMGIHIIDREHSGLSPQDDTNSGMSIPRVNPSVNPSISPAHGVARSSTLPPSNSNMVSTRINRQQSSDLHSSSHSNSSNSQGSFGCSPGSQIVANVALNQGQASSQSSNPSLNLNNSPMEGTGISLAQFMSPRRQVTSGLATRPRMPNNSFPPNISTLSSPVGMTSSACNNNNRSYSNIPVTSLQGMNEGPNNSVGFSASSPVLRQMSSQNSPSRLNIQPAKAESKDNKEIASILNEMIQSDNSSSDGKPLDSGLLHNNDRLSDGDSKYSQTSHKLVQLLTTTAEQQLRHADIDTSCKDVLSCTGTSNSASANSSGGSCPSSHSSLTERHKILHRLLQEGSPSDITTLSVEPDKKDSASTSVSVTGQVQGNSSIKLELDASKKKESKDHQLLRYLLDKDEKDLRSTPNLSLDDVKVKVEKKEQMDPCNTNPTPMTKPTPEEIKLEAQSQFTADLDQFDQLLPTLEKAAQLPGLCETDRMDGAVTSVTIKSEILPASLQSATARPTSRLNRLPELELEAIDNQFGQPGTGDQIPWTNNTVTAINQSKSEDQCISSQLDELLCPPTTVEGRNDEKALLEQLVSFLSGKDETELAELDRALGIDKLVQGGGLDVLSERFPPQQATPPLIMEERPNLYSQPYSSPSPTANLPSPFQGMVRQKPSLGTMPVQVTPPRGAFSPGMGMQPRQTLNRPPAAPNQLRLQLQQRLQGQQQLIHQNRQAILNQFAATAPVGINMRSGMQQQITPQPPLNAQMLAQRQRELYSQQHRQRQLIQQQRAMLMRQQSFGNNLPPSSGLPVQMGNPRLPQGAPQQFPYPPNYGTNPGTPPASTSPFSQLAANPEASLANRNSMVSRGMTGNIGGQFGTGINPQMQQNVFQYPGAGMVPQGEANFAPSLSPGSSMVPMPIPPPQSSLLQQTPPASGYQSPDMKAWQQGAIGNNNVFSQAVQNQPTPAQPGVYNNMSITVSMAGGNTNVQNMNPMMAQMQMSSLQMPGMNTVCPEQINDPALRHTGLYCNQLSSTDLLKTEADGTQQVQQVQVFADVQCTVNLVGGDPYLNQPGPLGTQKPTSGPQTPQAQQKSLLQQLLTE
COUP transcription factor 2 (Homo sapiens), sequence (P24468 whole entry, looked up): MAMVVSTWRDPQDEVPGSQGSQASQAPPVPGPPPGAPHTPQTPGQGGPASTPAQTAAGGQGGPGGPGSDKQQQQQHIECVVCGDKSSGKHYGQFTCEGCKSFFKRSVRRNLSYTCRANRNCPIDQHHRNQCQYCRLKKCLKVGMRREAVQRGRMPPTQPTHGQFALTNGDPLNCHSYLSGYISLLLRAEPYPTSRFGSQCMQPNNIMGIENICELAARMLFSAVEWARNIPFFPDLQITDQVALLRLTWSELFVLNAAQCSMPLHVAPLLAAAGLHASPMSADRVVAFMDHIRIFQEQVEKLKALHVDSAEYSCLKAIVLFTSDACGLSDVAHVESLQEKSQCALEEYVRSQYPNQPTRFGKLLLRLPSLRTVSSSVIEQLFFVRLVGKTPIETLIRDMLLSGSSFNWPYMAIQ

As for `C=C1C(=O)OC2CC1C(O)CC(C)=CCCC(C)=CC(O)CC2C` (centres undefined), the inhibition in assay [1] is 22.9%; in assay [2], 42.7% (active); in assay [3], 27.9%; in assay [4] it was 49.7% (active); in assay [5], 23.9%; in assay [6], 50.8% (active).
Regarding `O=C(CCl)NC(Cc1ccccc1)c1ccccc1` (centres undefined), the inhibition in assay [1] was 52.5% (active); in assay [2] it was 14.2%; in assay [3], 24.6%; in assay [4], 6.41%; in assay [5], 32.8%; in assay [6] it was 47.5% (active).
Regarding `COCCn1c(C)cc(C(=O)CSc2nnnn2C2CCCC2)c1C`, the inhibition was -7.91% in assay [1]; -5.21% in assay [2]; -99.2% in assay [3]; -66.8% in assay [4]; -19.6% in assay [5]; 51.9% (active) in assay [6].
As to `CC1CCN(C2=NC(=O)/C(=C/c3ccccc3F)S2)CC1`, the inhibition in assay [1] was 38.5%; in assay [2], -5.24%; in assay [3], -2.11%; in assay [4], -40.4%; in assay [5] it was -74.3%; in assay [6], 15.4%.
Take `Cc1cc(C(=O)COC(=O)C2CC2)c(C)n1-c1ccc(F)cc1`: the inhibition is 4.63% in assay [1]; 5.67% in assay [2]; -12.9% in assay [3]; -14.9% in assay [4]; 1.88% in assay [5]; 20.3% in assay [6]. The inhibition in assay [7] was -16.4%; in assay [8], 30.3%.
Regarding `CCN(CC)c1ccc(/C=N/Nc2nc(C)cc(=O)[nH]2)c(O)c1`, the inhibition in assay [1] was 87.7% (active); in assay [2], 78.7% (active); in assay [3], 67.1% (active); in assay [4] it was 74.3% (active); in assay [5], -39.4%; in assay [6] it was 29.6%.
In the case of `COc1ccc(-c2nc(-c3ccccn3)no2)cc1`, the inhibition was 63.4% (active) in assay [1]; 48.2% (active) in assay [2]; 16.6% in assay [3]; 44.4% (active) in assay [4]; 62.5% (active) in assay [5]; 80.7% (active) in assay [6].
`O=C(CC(Nc1ccc(Cl)cc1Cl)C(=O)O)c1ccccc1` (centres undefined): the inhibition in assay [1] was 52.3% (active); in assay [2] it was 18.1%; in assay [3], -4.19%; in assay [4], -13.2%; in assay [5], 18.8%; in assay [6], 57.9% (active).
As for `COC(=O)c1cccc2c1-c1ccccc1/C2=N/O`, the inhibition was 50.9% (active) in assay [1]; 24.4% in assay [2]; 34.5% in assay [3]; 25.2% in assay [4]; 21.1% in assay [5]; 42.4% in assay [6].
Take `O=C1NC(=S)N/C1=C\c1cccnc1`: the inhibition in assay [1] was 49.2% (active); in assay [2], 36.6% (active); in assay [3], 52.9% (active); in assay [4] it was 33.3% (active); in assay [5], 0.14%; in assay [6], 44%.
`Clc1ccc(CSc2nnc(-c3ccncc3)o2)cc1`: the inhibition in assay [1] is 48.3% (active); in assay [2], 30.9% (active); in assay [3], 43.3%; in assay [4], 32.8% (active); in assay [5] it was -11.8%; in assay [6], 28.8%.
On to `CC(=O)OC1CC2C(C)(C)C(=O)C=CC2(C)C2CCC3(C)C(c4ccoc4)OC(=O)C4OC43C12C` (centres undefined), for which the inhibition in assay [1] was 49.5% (active); in assay [2], 41.8% (active); in assay [3], 25.9%; in assay [4], 56.1% (active); in assay [5] it was 43.9% (active); in assay [6] it was 6.63%.
For the molecule `CCn1c(Oc2ccc(F)cc2)nc2c1c(=O)n(C)c(=O)n2C`, the inhibition in assay [1] is 33.6%; in assay [2] it was 29.8% (active); in assay [3] it was 39.9%; in assay [4] it was 23.5%; in assay [5], 2.83%; in assay [6] it was 30.9%.
In the case of `Cc1csc(SCC(=O)c2cc(C)n(Cc3cccs3)c2C)n1`, the inhibition was 9.06% in assay [1]; -12.3% in assay [2]; -81.8% in assay [3]; -42.6% in assay [4]; -28.2% in assay [5]; 31.4% in assay [6].
For `CC(C)(C)c1ccc(Oc2ccc(N)cn2)cc1`, the inhibition in assay [1] is 39.6%; in assay [2], 20.4%; in assay [3], 2.49%; in assay [4] it was 18.6%; in assay [5] it was 69% (active); in assay [6], 88.9% (active).
For `Brc1ccc2ncnc(Nc3ccc(N4CCOCC4)cc3)c2c1`, the inhibition in assay [1] was 57.9% (active); in assay [2] it was 31.9% (active); in assay [3], 59.7% (active); in assay [4] it was 35.3% (active); in assay [5], -2.24%; in assay [6], 39.9%.
Consider `C(=N\Nc1ccc2ccccc2n1)/c1ccc2c(c1)OCCO2`, for which the inhibition in assay [1] is 34.6%; in assay [2], 24.2%; in assay [3], -49.9%; in assay [4], -11.3%; in assay [5], 44.3% (active); in assay [6], 83.2% (active).
Turning to `Cc1nc2cc(N3CCN(C)CC3)c(NC(=O)Cc3ccccc3)cc2c(=O)n1Cc1ccccc1`, the inhibition in assay [1] was 17.6%; in assay [2], 10.3%; in assay [3], -11.5%; in assay [4], -3.19%; in assay [5] it was 4.08%; in assay [6], 34.5%.
Regarding `NC(=O)c1sc2nc3c(c(-c4ccccc4)c2c1N)CCC3`, the inhibition in assay [1] was 77.1% (active); in assay [2], 54.8% (active); in assay [3] it was 72.8% (active); in assay [4], 49.3% (active); in assay [5] it was 12.9%; in assay [6], 51% (active). The figures for the inhibition in assay [7] and in assay [8] were 18.6% (active) and 31.9%, respectively.
On to `O=C(Nc1ccccc1Oc1ccccc1)c1cc([N+](=O)[O-])ccc1Cl`, for which the inhibition in assay [1] was 52.5% (active); in assay [2], 24.8%; in assay [3], 24.8%; in assay [4] it was 33.9% (active); in assay [5] it was 21.9%; in assay [6], 50.4% (active).
